According to PubChem BioAssay AID1014 (NMMLSC, 2008):
The source made the active and inactive calls. No stated cut-off is given here; in the data, active means inhibition of mean fluorescence above about 33%; inactive means the rest.

Assay: quorum sensing inhibitors in bacterial reporter, SAR follow-up, flow cytometry, SAR analogs (AID 1014);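 further: Staphylococcus aureus RN6390 with RNAIII-GFP reporter stimulated by AIP; bacteria incubated with compound for 3 hours at 37 °C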
Conditions: at 20 µM, stronger effect = higher value; inhibition of percent positive cells: flow cytometry fluorescence, measured here: percent reporter-positive cells

SMILES | inhibition of mean fluorescence | inhibition of percent positive cells [%]
Cc1oc2ccc(O)cc2c1C(=O)O | -20.2% (inactive) | -0.5
COc1ccc(CC(=O)Nc2oc(-c3ccccc3)c(-c3ccccc3)c2C#N)cc1 | 42.6% (active) | 1.3
Cc1ccc(Nc2c(F)c(F)c(F)c(F)c2C(=O)O)cc1 | 9.9% (inactive) | -0.2
COc1cccc(Nc2c(F)c(OC)c(F)c(F)c2C(=O)O)c1 | -6.6% (inactive) | 0
Cc1cccc(OCC(=O)Nc2sc3c(c2C#N)CCCC3)c1C | 28.1% (inactive) | 1.4
CC1CCN(C(=O)c2oc3ccccc3c2NC(=O)c2ccc3c(c2)OCO3)CC1 | 25.2% (inactive) | -0.2
O=C(NCC(c1cccnc1)N1CCc2ccccc21)c1cccc(F)c1 (stereo not drawn) | 6.5% (inactive) | -2
CN=C1NC(=O)CC(C(=O)Nc2ccc3ccccc3c2)S1 (stereo not drawn) | -1.7% (inactive) | -0.3
O=C(O)c1ccccc1NC(c1ccccc1)c1ccc(Cl)cc1 (stereo not drawn) | 59.8% (active) | 0.2
O=C(NCC(c1cccnc1)N1CCN(c2ccc(F)cc2)CC1)c1ccccc1F (stereo not drawn) | -2.2% (inactive) | 0.3
COc1ccc(C(=O)NCC(c2cccnc2)N2CCN(c3ccccc3F)CC2)cc1OC (stereo not drawn) | -7.3% (inactive) | -1.8
Cc1ccc2occ(/C=C/C(=O)c3ccc(O)cc3)c(=O)c2c1 | -0.6% (inactive) | -0.1
O=C(NCC(c1cccnc1)N1CCN(c2ccccc2F)CC1)c1ccccc1 (stereo not drawn) | -24.2% (inactive) | -1.5
O=C(NC1CCCC1)C(c1cc2c(cc1[N+](=O)[O-])OCO2)N1CCCC1 (stereo not drawn) | -3.7% (inactive) | -0.1
COc1cc(C(=O)NCC(c2cccnc2)N2CCN(c3ccccc3F)CC2)cc(OC)c1OC (stereo not drawn) | -57.3% (inactive) | -1.5
Cc1cc(C)cc(Nc2nc3c(S(=O)(=O)c4ccccc4)nnn3c3ccccc23)c1 | 0.4% (inactive) | 0.1
Cc1ccccc1Nc1c(F)c(F)c(F)c(F)c1C(=O)O | -18.8% (inactive) | -1.9
CSCCC(NC(=O)c1ccccc1)C(=O)OCC(=O)Nc1sc2c(c1C#N)CCCC2 (stereo not drawn) | 40.6% (active) | -0.2
Cc1ccc(NC(=O)CN2CCN(Cc3ccc4c(c3)OCO4)CC2)cc1 | -30.1% (inactive) | -0.8
COc1c(F)c(F)c(C(=O)O)c(Nc2cccc(C)c2)c1F | -11.5% (inactive) | -1.3

SMILES | inhibition of mean fluorescence | inhibition of percent positive cells [%]
Cc1nnc2c3ccccc3nc(Nc3ccccc3C(=O)O)n12 | 18.4% (inactive) | -0.2
Cc1ccc(C)c(Nc2c(F)c(F)c(F)c(F)c2C(=O)O)c1 | 2.3% (inactive) | -1.9
O=C(O)c1ccccc1Nc1cn2ncc([N+](=O)[O-])c2c(=O)[nH]1 | -1.7% (inactive) | -0.3
Cc1cc(C)nc(Nc2ccc(Br)cc2C(=O)O)n1 | 17.1% (inactive) | 0.6
COc1cc(Nc2cc(C)nc3nc(C)nn23)c(C(=O)O)cc1OC | -11.6% (inactive) | 0.5
CC1CCN(CCC(=O)Nc2ccc3c(c2)OCO3)CC1 | 10% (inactive) | 1.6
CC(=O)c1cc2c(cc1NC(=O)CN1CCOCC1)OCO2 | -26.1% (inactive) | -1
N#Cc1c(NC(=O)COC(=O)c2c3c(nc4ccccc24)CCCC3)sc2c1CCCC2 | -13.5% (inactive) | -0.1
CCOC(=O)c1c(-c2ccc(OC)cc2)oc2ccc(O)cc12 | -20.8% (inactive) | 0.1
COc1ccc(NC(=O)C(c2cc3c(cc2[N+](=O)[O-])OCO3)N2CCCCC2)cc1 (stereo not drawn) | -14.1% (inactive) | -1.6
CC(=O)c1cc2c(cc1NC(=O)CN1CCN(C(=O)c3ccco3)CC1)OCO2 | -5.2% (inactive) | -0.1
Cc1nnc(N2CCCC(C(=O)Nc3ccc4c(c3)OCO4)C2)c2nn(-c3ccccc3)c(C)c12 (stereo not drawn) | -10.1% (inactive) | 0
COc1ccc(C(=O)NCC(c2cccnc2)N2CCN(c3ccc(F)cc3)CC2)cc1 (stereo not drawn) | -13.4% (inactive) | -0.3
O=C(NCC(c1cccnc1)N1CCN(c2ccccc2F)CC1)c1cccs1 (stereo not drawn) | 19.5% (inactive) | -0.4
Cc1ccc(S(=O)(=O)c2nnn3c2nc(Nc2cc(C)cc(C)c2)c2ccccc23)cc1 | -4% (inactive) | -1.1
Cc1ccc(Nc2c(C(=O)O)cc([N+](=O)[O-])cc2[N+](=O)[O-])cc1Cl | -19.5% (inactive) | -0.4
COc1ccc(C(=O)N2CCC(C(=O)Nc3ccc4c(c3)OCO4)CC2)cc1 | -3.1% (inactive) | 0
O=C(O)c1ccccc1Nc1c([N+](=O)[O-])c(=O)oc2ccccc12 | -23.2% (inactive) | -1.7
COc1ccc(CC(=O)Nc2oc(-c3ccccc3)c(-c3ccccc3)c2C#N)cc1OC | 20% (inactive) | -0.5
